This is one part of a sample in which hits are shown more often than they occur.
Epigenetic derep = Quantitative High-Throughput Screen for Regulators of Epigenetic Control; murine LDR cells, GFP reporter derepression, 30 h; Potency, µM (top dose mostly 53.9 µM), actives largely listed as activators; hit rate 0.2% among 280,000; AID 1865, 2009; also: nearly all actives have a fitted effect of over 60% in size
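Murine LDR cells bearing a silenced CMV-driven GFP reporter were exposed to compound for 30 h at 37 C. After PBS washes, GFP-positive cells (20-120 um objects) counted by laser-scanning microplate cytometry.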
HttQ103 aggreg = qHTS Multiplex Assay to Identify Dual Action Probes in a Cell Model of Huntington: Aggregate Formation (GFP); hit rate 1.1% among 220,000; Potency, µM (highest dose often 46.1 µM), actives largely listed as inhibitors; PC12 HttQ103-GFP aggregates, Acumen cytometry, 40 h; AID 1688, 2009; also: nearly all actives have a fitted effect of over 60% in size
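Huntingtin Q103 exon 1–GFP aggregates in induced PC12 cells (100 nM tebufenozide) were quantified by cytometry from lysates, with compounds dosed in titration.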
PINK1 modulator = A Quantitative High throughput Screen to Identify Chemical Modulators of PINK1 Expression; hit rate 0.2% among 410,000; Potency, µM (top dose mostly 76.6 µM), hits mostly activators; PINK1 immunofluorescence, high-content cytometry, 24 h; AID 624263, 2012; active = well fitted activation curve with a large enough effect; inconclusive = small, poorly fitted or top-dose-only effect; cell line not stated here; also: nearly all actives have a fitted effect of over 65% in size
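PINK1 protein level read as immunofluorescence by microplate cytometer in a fixed, stained stable cell line after 24 h exposure to five compound concentrations, with CCCP as control.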
PTAP TSG101 blk = qHTS Assay for Iinhibitors of HIV-1 Budding by Blocking the Interaction of PTAP/TSG101; Fluorescence polarization, FITC-PTAP peptide / Tsg101 binding; Potency, µM (series often up to 115 µM), hits mostly inhibitors; 340,000 tested, under 10 active; AID 493005, 2010; active = well fitted inhibition curve with a large enough effect in the main read-out, with a control signal flat, not every such curve was filed as active; inconclusive = small, poorly fitted or top-dose-only effect, or effect the other way, or a change in a side signal; inactive = no such curve, though single readings can be large or run the other way
Target sequence (Q99816 whole entry, looked up): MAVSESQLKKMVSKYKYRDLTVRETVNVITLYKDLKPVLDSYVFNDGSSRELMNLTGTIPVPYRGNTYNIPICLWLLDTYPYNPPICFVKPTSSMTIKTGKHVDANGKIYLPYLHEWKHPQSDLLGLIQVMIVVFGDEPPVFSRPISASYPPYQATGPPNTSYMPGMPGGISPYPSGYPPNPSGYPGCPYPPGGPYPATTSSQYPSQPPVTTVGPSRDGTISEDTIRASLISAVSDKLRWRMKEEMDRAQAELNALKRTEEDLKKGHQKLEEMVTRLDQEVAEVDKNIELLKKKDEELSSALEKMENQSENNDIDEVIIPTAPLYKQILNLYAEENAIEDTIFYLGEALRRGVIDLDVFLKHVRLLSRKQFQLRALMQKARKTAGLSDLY
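Tsg101 binding domain (10 uM final) was mixed with compound and a FITC-labeled PTAP peptide (50 nM final) in HEPES pH 7.5 buffer with NaCl, Tween 20, EDTA and TCEP; fluorescence polarization was read after 20 min at r.t.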
Apoferritin bind = qHTS Assay for Identification of Novel General Anesthetics; Potency, µM (top dose mostly 77.5 µM), hits mostly inhibitors; apoferritin/1-aminoanthracene competitive binding, fluorescence; Ferritin light chain (Equus caballus), P02791; hit rate 0.074% among 350,000; AID 485281, 2010; also: nearly all actives have a fitted effect of over 20% in size
Target sequence (P02791 2-175 limits assumed): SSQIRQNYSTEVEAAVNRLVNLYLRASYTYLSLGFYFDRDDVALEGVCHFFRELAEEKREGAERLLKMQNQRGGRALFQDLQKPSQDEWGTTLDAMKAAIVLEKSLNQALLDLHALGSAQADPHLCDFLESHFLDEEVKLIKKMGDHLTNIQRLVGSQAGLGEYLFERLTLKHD
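Probe: 1-aminoanthracene (50% saturated, PBS). Protein: horse-spleen apoferritin, 10 uM. Incubation: 10 min, room temperature. Detection: 380 nm excitation, 535 nm emission. Analysis: normalized response, four-parameter Hill.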
HTT cytoprotect = qHTS Multiplex Assay to Identify Dual Action Probes in a Cell Model of Huntington: Cytoprotection (ATP); hit rate 0.14% among 230,000; Potency, µM (titrated, usually from 56.4 µM), hits mostly activators; AID 1471, 2008; PC12 HTT-Q103 induced, cytoprotection, ATP luminescence, 40 h; also: nearly all actives have a fitted effect of over 45% in size
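Compounds were screened for protection of PC12 cells against cell death after tebufenozide induction (100 nM final) of mutant Huntingtin exon 1 (Q103) fused to GFP.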
A number is an active result; i = inactive; ? = inconclusive; nt = no result shown; ! = not confirmed by another sample; [ ] = remark or other dose. Unless noted, calls follow the shape of the dose curve; as a rule, active = well fitted curve in the direction sought with a large enough effect; inconclusive = small, poorly fitted or top-dose-only effect, or another doubt; inactive = no such curve, though single readings can be large; an effect the other way counts as inactive or inconclusive.

SMILES | Epigenetic derep | HttQ103 aggreg | PINK1 modulator | PTAP TSG101 blk | Apoferritin bind | HTT cytoprotect
CCCCCC1CC(CC(=O)Nc2ccc([N+](=O)[O-])cc2)C(=O)O1 (centres undefined) | i | i | i | i | 16µM | i[10 µM]
CCc1c(O)nc(SCC(=O)Nc2ccc(Br)cc2)n(-c2ccc(C)cc2)c1=O | nt | nt | i | i | i | nt
O=C(NCC1CCC2(CCN(Cc3cccn3-c3ccc(Cl)cn3)CC2)O1)c1ccccc1 (centres undefined) | nt | nt | i | nt | nt | nt
Cc1cc(C(=O)COC(=O)c2ccc(O)cc2O)c(C)n1-c1ccc(OC(F)F)cc1 | nt | nt | ? | i | nt | nt
Cc1ccc(-c2ccc(/C=C3\SC(N4CCOCC4)=NC3=O)o2)cc1 | i | i | i | i | i | 2.8µM
N=c1n(CC(=O)O)c2ccccc2n1Cc1ccccc1Cl | i | i | i | i | i | i[0.074 µM]
CC1=NN(c2ccccc2)C(=O)/C1=C/c1cccs1 | i | i | i | i | i | i[10 µM]
COc1ccc(S(=O)(=O)Nc2ccc(Cc3ccncc3)cc2)cc1OC | nt | nt | i | i | i | nt
O=C(NCc1ccncc1)c1cnn(-c2nccc(-c3cccs3)n2)c1C1CC1 | nt | nt | i | nt | nt | nt
Cc1nn(C)c(C)c1/C=C/C(=O)O | i | i | i | i | i | 11.2µM
COc1cc(/C=C2/C=Cc3ccccc32)ccc1N(C)C | nt | nt | i | nt | nt | nt
CCc1nc2ccccc2n(CCOCCn2c(=O)c(CC)nc3ccccc32)c1=O | i | i | 10µM | i | i | i
COc1ccc(N2CCn3c2nc2c3c(=O)n(CCCc3ccccc3)c(=O)n2C)c(OC)c1 | i | 11µM | i | i | i | i[0.074 µM]
CC(NC(=O)c1cc(F)ccc1F)c1nnc2n1CCN(Cc1ccc(-c3ccccc3)cc1)CC2 (centres undefined) | nt | nt | i | nt | nt | nt
O=C(CSc1ncn[nH]1)Nc1nc(-c2ccccc2)ns1 | i | 22µM | i | i | i | i[0.074 µM]
CCC(Oc1ccccc1)C(=O)Nc1nnc(C(F)(F)F)s1 (centres undefined) | i | 25µM | i | i | i | i[10 µM]
Cc1cc(/C=N/n2cnnc2)c(C)n1-c1ccc(Cl)cc1 | i | i | i | i | i | i[0.074 µM]
N#CC(C#N)=C(Nc1ccc(F)cc1)SCc1cccc(Br)c1 | i | 2.24µM | ? | i | i | i[10 µM]
CCN(CC)c1nc(-c2ccccn2)nc(-c2ccccc2)c1C#N | i | 5.01µM | i | i | i | i
CCC(CC)=NNc1cccc([N+](=O)[O-])c1 | i | i | i | i | i | i[10 µM]
COc1c(N2CCNC(C)C2)c(F)cc2c(=O)c(C(=O)O)cn(C3CC3)c12 (centres undefined) | i | i | i | nt | nt | 3.16µM!
CN(C)c1ccc(/C=C(\C#N)c2nc3ccccc3c(=O)[nH]2)cc1 | 6.3µM | nt | i | nt | i | nt
COc1ccc(-c2n(Cc3ccccc3)c3ccccc3[n+]2Cc2ccccc2)cc1 | i | nt | 11.2µM | i | i | nt
c1ccc2c(c1)CCN(c1ncnc3c1[nH]c1ccccc13)C2 | i | 11µM | i | i | i | i
O=C(Nc1ccc([N+](=O)[O-])cc1)c1ccc(S(=O)(=O)N2CCCC2)cc1 | nt | nt | ? | i | i | nt
SMILES | Epigenetic derep | HttQ103 aggreg | PINK1 modulator | PTAP TSG101 blk | Apoferritin bind | HTT cytoprotect
Cc1cc2c(c(-c3nc4ccccc4s3)c1)OC(CNC(=O)CCc1cccnc1)C2 (centres undefined) | nt | nt | i | nt | nt | nt
Cc1nc(NCCc2ccc(O)cc2)c2nnn(Cc3ccccc3)c2n1 | nt | nt | i | i | 16µM | nt
COc1cccc(-c2ccc(O)c(CNCc3cccc4ccccc34)c2)n1 | nt | nt | i | nt | nt | nt
CSCCC(NS(=O)(=O)c1ccc(Cl)cc1)C(=O)OCc1c(Cl)cccc1Cl (centres undefined) | i | i | 40µM | i | i | i[10 µM]
COc1ccc(CC(N)C(=O)NC2C(CO)OC(n3cnc4c(N(C)C)ncnc43)C2O)cc1 (centres undefined) | i | 13µM | nt | nt | i | i
Cc1cc(N2CCN(C/C=C/c3ccccc3)CC2)n2ncnc2n1 | i | 3.55µM | nt | i | i | ?
CCC1CN(CCNC(=O)c2cc(C)nn2CC)Cc2cc(OC)ccc2O1 (centres undefined) | nt | nt | i | nt | nt | nt
CCN(CC)S(=O)(=O)c1cc([N+](=O)[O-])ccc1N=Nc1c(O)[nH]c2ccccc12 | 18µM | i | 11µM | i | i | i[10 µM]
Cc1ccc(CN2C[C@H](Sc3ccccn3)C[C@H]2C(=O)Nc2ccc3sc(C)nc3c2)c(C)c1 | nt | nt | i | nt | nt | nt
COc1cc([N+](=O)[O-])cc(/C=N/NC(=O)c2ccc(C)nc2)c1O | i | ? | i | i | i | i[10 µM]
COc1ccccc1OC(C)C(=O)Nc1nc(-c2ccc(S(=O)(=O)N3CCOCC3)cc2)cs1 (centres undefined) | i | i | i | i | i | i
O=C1c2ccccc2C(O)(O)[C@@]1(O)[C@]1(O)C(=O)c2ccccc2C1(O)O | nt | nt | nt | nt | nt | i[10 µM]
O=C(CSc1ccc2ccccc2c1)Nc1ccncc1 | i | i | 12.6µM | i | ? | i
COc1ccccc1N1CCN(C(c2cccs2)C(C)NC(=O)c2cccnc2)CC1 (centres undefined) | i | ? | i | i | i | 5.6µM
O=C(Nc1cccc(S(=O)(=O)N2CCCCCC2)c1)c1cc(=O)c2ccccc2o1 | i | 20µM | i | i | i | i
COc1ccc(-c2ccc(C(=O)N(C)Cc3csc(C)n3)c(N3CCC(N4CCc5ccccc5C4)CC3)n2)cc1 | nt | nt | i | nt | nt | nt
CC(C)c1c(C(=O)N(C)Cc2cccc3ncccc23)cnn1-c1nccc(-c2ccccc2F)n1 | nt | nt | i | nt | nt | nt
N#Cc1c(C(F)(F)F)cc(-c2ccccc2)nc1SCc1nc(N)nc(N2CCOCC2)n1 | 6.31µM | i | i | ? | i | i
O=C(Nc1ccc(Br)cc1Cl)NC1CC1 | i | 18µM | i | i | i | i
COc1ccc(C(=O)N2c3cc4c(cc3C(C)=CC2(C)C)OCO4)cc1 | i | 11µM | i | i | i | i
COc1cc(=O)n2c(c1C(=O)NC(C)c1ccco1)CCN(Cc1ccnc3ccccc13)CC2 (centres undefined) | nt | nt | i | nt | nt | nt
Cc1cccc(NC(=O)CSc2nc3n[nH]c(C)c3c(=N)n2-c2cccc(Cl)c2)c1 | i | nt | i | nt | i | nt
c1coc(CNc2nc(-c3ccncc3)cs2)c1 | i | 14µM | i | i | i | i[10 µM]
O=S(=O)(Nc1cccc2ncccc12)c1cccs1 | ? | 12.6µM | i | i | i | i[10 µM]
CCNc1ccc(-c2nc(-c3ccncc3)no2)cc1[N+](=O)[O-] | i | nt | 14µM | nt | i | nt
O=C(NC1CC1)c1cc2c(s1)-c1ccccc1OC2 | i | 6.31µM | i | i | i | i
